Data on 20 compounds can be found in PubChem BioAssay (NCI).

The nature of test [1]: NCI Yeast Anticancer Drug Screen. Data for the rad50 strain (AID 155).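 Also: 0% = growth of vehicle-only cultures of the same strain.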 The note with it: S. cerevisiae rad50 strain growth inhibition, hits give high values; at 50.0 µM unless noted. In a few lines:
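Relative growth inhibition (compound vs vehicle) was measured in yeast with a defined repair-gene alteration.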

A short description of test [2]: NCI Yeast Anticancer Drug Screen. Data for the mec2-1 strain (AID 157). The conditions noted are these: S. cerevisiae mec2-1 strain, hits give high values; at 50.0 µM unless noted. Put shortly: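 Growth inhibition is read against vehicle-treated controls after compound exposure of the mec2-1 yeast strain, which is defective in DNA damage repair or cell cycle control.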

A short description of test [3]: NCI Yeast Anticancer Drug Screen. Data for the sgs1 mgt1 strain (AID 161).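 Also: 0% = growth of cultures given vehicle only.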 The conditions noted are these: S. cerevisiae sgs1 mgt1 strain, hits give high values; at 50.0 µM unless noted. Put shortly:
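Compounds are added to genetically altered yeast, and growth is compared with cultures given vehicle alone to give percent inhibition.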

The nature of test [4]: NCI Yeast Anticancer Drug Screen. Data for the cln2 rad14 strain (AID 165).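 Also: 0% = growth equal to vehicle treated cultures.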 The note with it: S. cerevisiae cln2 rad14 strain, hits give high values; at 50.0 µM unless noted. In a few lines: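 Growth inhibition, relative to vehicle-treated controls, is the read-out. The test organism is a yeast strain with defined genetic alterations, cln2 rad14.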
Test [5] is described as follows: NCI Yeast Anticancer Drug Screen. Data for the bub3 strain (AID 167). The note with it: S. cerevisiae bub3 mutant strain, hits give high values; at 50.0 µM unless noted. Put shortly:
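Screening used yeast with an engineered genetic alteration affecting cell cycle control. Compound-exposed cultures were compared with vehicle cultures, and reduced growth was taken as inhibition.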

The nature of test [6]: NCI Yeast Anticancer Drug Screen. Data for the mlh1 rad18 strain (AID 175). The conditions noted are these: S. cerevisiae mlh1 rad18 strain growth inhibition, hits give high values; at 50.0 µM unless noted. In a few lines:
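Cells of a genetically altered yeast strain, deficient in DNA damage repair, were treated with compound. Their growth was then compared with that of vehicle-treated cultures to give inhibition.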

Values joined by “and” are separate entries in the source; they are usually repeats but may differ in a detail not shown here. Identical values can stand only once. This is part of a sample that, as a whole, favours compounds with a hit. Of some 79,000 tested, about 15% had one in any assay. Unmarked numbers belong to inactive results. Active and inactive are the calls of the source. Rule as the data show it: active = growth inhibition above about 70%; inactive = the rest.

As to `NC(=S)c1cccc(OCCc2ccccc2)c1`, the growth inhibition in test [1] is 97.7% (active); in test [2], 99.4% (active); in test [3], 99% (active); in test [4] it was 96.3% (active); in test [5] it was 99.2% (active); in test [6] it was 98.7% (active).

Regarding `COc1ccc2cc(N3CCCC3)ccc2c1`, the growth inhibition in test [1] is 7.8%; in test [2] it was -7.35%; in test [3], 6.15%; in test [4], -14.8%; in test [5] it was -7.55%; in test [6] it was -37.8%.

With `O=C1CCC(=O)N1CNc1cccc(NCN2C(=O)CCC2=O)c1`, the growth inhibition in test [1] is -5.35%; in test [2] it was -30.9%; in test [3] it was 11.9%; in test [4] it was 10.5%; in test [5], 3.9%; in test [6] it was -4.6%.

Consider `C(CCCC1CO1)CCC1CO1` (stereo not given), for which the growth inhibition is 24.5% in test [1]; 18.3% in test [2]; 17.7% in test [3]; -36.5% in test [4]; 11.1% in test [5]; 7.65% in test [6].

With `CCCCN1C(=O)CC2[C@@H]3CCc4cc(OC(C)=O)ccc4C3CC[C@]2(C)C1=O` (stereo not given in full), the growth inhibition in test [1] is 11.3%; in test [2], 4.15%; in test [3] it was 5.45%; in test [4], 26.6%; in test [5] it was -7.3%; in test [6], -0.1%.

Consider `CCC(C)C(O)C(C(=O)O)C1CCCCC1` (stereo not given), for which the growth inhibition in test [1] is 31.6%; in test [2], 23.2%; in test [3] it was 15.4%; in test [4], 39.5%; in test [5], 23.9%; in test [6], 26%.

As for `C=C1C2CCC3(CCC4C5(C)CCCC4(C=[N+](CCO)C5)C3C2)C1O` (stereo not given), the growth inhibition in test [1] is -20.7%; in test [2] it was -22.5%; in test [3], -27.9%; in test [4], 14.1%; in test [5] it was -17.6%; in test [6], -28.6%.

In the case of `CN(C)/C(N)=N\c1nc(O)cc(=O)[nH]1`, the growth inhibition was 6.7% in test [1]; -19.6% in test [2]; -0.05% in test [3]; -0.6% in test [4]; 10.7% in test [5]; 10.1% in test [6].

With `OCCCCC(O)CO` (stereo not given), the growth inhibition in test [1] is -2.55%; in test [2], -13.7%; in test [3], -1.1%; in test [4], -8.65%; in test [5], -18.6%; in test [6] it was -7.3%.

`CCCCCCCCCCCCCCCCCC(=O)N1CCN(C(=O)CCCCCCCCCCCCCCCCC)C1`: the growth inhibition in test [1] is 30.4%; in test [2], -18.3%; in test [3], -4.3%; in test [4], -19.2%; in test [5], -1.25%; in test [6] it was 1.05%.

`CC1CCC(C(C)C)C(NNC(N)=O)C1` (stereo not given): the growth inhibition is 39.5% and 9.65% in test [1]; 12.7% and 3.8% in test [2]; 5% and 6.8% in test [3]; 14.3% and 3.4% in test [4]; 45% and -0.95% in test [5]; 15.9% and 9.6% in test [6].

For `NC(=O)C(c1ccccc1)C1(O)CCCCC1` (stereo not given), the growth inhibition in test [1] was 7.7%; in test [2], 5.7%; in test [3] it was 9.7%; in test [4] it was 6.95%; in test [5], 3.2%; in test [6], 11.4%.

For the compound `COCCC(=O)OCCC(C)OC` (stereo not given), the growth inhibition is 21.6% in test [1]; -4.1% in test [2]; 3.65% in test [3]; 1.95% in test [4]; -42.2% in test [5]; -11.2% in test [6].

For the compound `CC(=O)c1cccc(N=NN(C)C)c1`, the growth inhibition was 41% in test [1]; 36.5% in test [2]; 58% in test [3]; 6.35% in test [4]; 40.2% in test [5]; 46.8% in test [6].

With `CCCCCc1cc[n+](CC(=O)c2ccc(F)cc2)cc1`, the growth inhibition is -6.55% in test [1]; 13.6% in test [2]; 23.1% in test [3]; -35.6% in test [4]; 45.6% in test [5]; 13.5% in test [6].

In the case of `OC1CC2CCCCC2CC1(O)c1ccc(OCc2ccccc2)c(OCc2ccccc2)c1` (stereo not given), the growth inhibition is 16.6% in test [1]; -9.55% in test [2]; -19% in test [3]; 14.8% in test [4]; 3.4% in test [5]; -5.2% in test [6].

For the compound `c1ccc(CNc2nnnc3ccccc23)cc1`, the growth inhibition in test [1] is -2.75%; in test [2], -1.45%; in test [3] it was -2.4%; in test [4] it was -30.8%; in test [5] it was -14.5%; in test [6] it was 2.2%.

As for `COc1cccc(OC)c1NC(=O)C(=O)Nn1c(NNC(=O)c2ccncc2)nc2ccccc2c1=O`, the growth inhibition in test [1] is 28.6%; in test [2], 26.5%; in test [3], 4.65%; in test [4] it was -30.1%; in test [5], 35%; in test [6], 38.4%.

Take `CC1(C)SCc2nc3ccccc3n21`: the growth inhibition was -9.75% in test [1]; -34.9% in test [2]; 12.2% in test [3]; 21.9% in test [4]; 19.1% in test [5]; 6.3% in test [6].

As for `O=C(Oc1ccc(Cl)cc1)c1ccc([N+](=O)[O-])cc1`, the growth inhibition in test [1] is 12.2%; in test [2], 26.1%; in test [3], 9.9%; in test [4], 2.7%; in test [5], 8.65%; in test [6], 0.2%.
